Reference: PubChem BioAssay (Tox21)
Results filed as inconclusive are left out. Where a call stands in place of a potency, no number is given. Activity calls are given as the source filed them. Unless noted, the call rests on the fitted dose curve.

Target: Estrogen receptor (Homo sapiens) (UniProt P03372)
Assay: qHTS assay to identify small molecule agonists of the estrogen receptor alpha (ER-alpha) signaling pathway (AID 743075);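 further: HEK293 GripTite cells with ER-alpha and UAS-driven beta-lactamase reporter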
Conditions: HEK293 ER-alpha-UAS-bla, beta-lactamase FRET ratio, 18 h; series mostly up to 70.1 µM

Chain of Estrogen receptor (Homo sapiens) (P03372 whole entry, looked up): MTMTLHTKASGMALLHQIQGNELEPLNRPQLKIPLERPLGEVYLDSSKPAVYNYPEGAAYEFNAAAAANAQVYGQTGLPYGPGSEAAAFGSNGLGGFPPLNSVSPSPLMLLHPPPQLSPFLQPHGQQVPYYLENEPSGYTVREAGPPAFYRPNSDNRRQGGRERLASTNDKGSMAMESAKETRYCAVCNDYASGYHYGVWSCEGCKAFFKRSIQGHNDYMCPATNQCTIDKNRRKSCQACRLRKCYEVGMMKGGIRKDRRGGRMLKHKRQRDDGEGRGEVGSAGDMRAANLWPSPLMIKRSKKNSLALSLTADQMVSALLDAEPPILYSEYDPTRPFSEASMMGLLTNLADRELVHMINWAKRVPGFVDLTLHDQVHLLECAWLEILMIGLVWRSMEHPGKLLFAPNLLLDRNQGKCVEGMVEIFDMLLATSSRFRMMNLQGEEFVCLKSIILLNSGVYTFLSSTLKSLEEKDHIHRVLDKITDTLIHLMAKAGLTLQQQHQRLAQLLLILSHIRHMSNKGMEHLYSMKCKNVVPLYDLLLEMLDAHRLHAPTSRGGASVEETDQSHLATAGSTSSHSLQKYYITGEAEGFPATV

SMILES	Potency
CC(=O)C1CCCCC1=O (stereo unspecified)	inactive
C=CC(C)(CCC=C(C)C)OC(=O)CC (stereo unspecified)	inactive
CCCCN1C=CN(C)C1	inactive
Cc1ccc(-c2ncc(Cl)cc2-c2ccc(S(C)(=O)=O)cc2)cn1	inactive
C=COCC1CCC(COC=C)CC1 (stereo unspecified)	inactive
O=S(=O)(O)c1cccc(S(=O)(=O)O)c1	inactive
O=C(CO)[C@@H](O)[C@H](O)[C@@H](O)CO	inactive
CCCCCCCC1CCCC1=O (stereo unspecified)	inactive
C=CCOCC(O)CO (stereo unspecified)	inactive
O=C(O)Cc1csc(-c2ccc(Cl)cc2)n1	inactive
CCC(C)(CCCC(C)C)OC(C)=O (stereo unspecified)	inactive
CC(=O)Oc1cccc(C)c1	inactive
[K+]	inactive
CC(C)=CCC/C(C)=C/C#N	inactive
CCOC(=O)COc1cc(-n2ncc(C(F)(F)F)c(C)c2=O)c(F)cc1Cl	inactive
C=CC(=O)OCCCl	inactive
C1CCC2(CCCCO2)OC1	inactive
O=C(O)CNC(=O)c1ccc(CO)o1	inactive
Cc1cccc(C)c1NC(=O)CC12CCCN1CCC2	inactive

SMILES	Potency
CCCC[N+](C)(CCCC)CCCC	inactive
CC(C)(N)C#N	inactive
CCCCN(CCC(=O)OCC)C(C)=O	inactive
CO[Si](C)(OC)c1ccccc1	inactive
CCCCCCCCCCCCCCCCCCO	inactive
CCC1C(=O)OCC1Cc1cncn1C (stereo unspecified)	inactive
O=S(=O)(O)c1cc(O)c(O)c(S(=O)(=O)O)c1	inactive
CCCCCC(=O)OCCc1ccccc1	inactive
O=C(O)c1cc(C(=O)O)cc(C(=O)O)c1	inactive
CCCCOCCOC(=O)COc1cc(Cl)c(Cl)cc1Cl	inactive
OCCCCCO	inactive
CN(C)CCN(C)CCN(C)C	inactive
CC(=O)c1cnccn1	inactive
CCCCOC(=O)CCC(C)=O	inactive
CC(C)c1ccc2ncccc2c1	inactive
CCOC(=O)COC(=O)c1ccccc1C(=O)OCC	inactive
CCCCCCCCCCOc1cc2c(=O)c(C(=O)OCC)c[nH]c2cc1OCC	inactive
CCN[C@H]1C[C@H](C)S(=O)(=O)c2sc(S(N)(=O)=O)cc21	inactive
CCNS(=O)(=O)c1ccc(C)cc1	inactive

Target: Estrogen receptor (Homo sapiens) (UniProt P03372)
Assay: qHTS assay to identify small molecule agonists of the estrogen receptor alpha (ER-alpha) signaling pathway using the BG1 cell line (AID 743079; active means well fitted activation curve with a large enough effect in the repeat runs; further: nearly all actives have a fitted effect of over 20% in size; further: potency means the concentration at half of the fitted maximal effect)
Conditions: BG1Luc4E2 cells, ERE-luciferase agonist, 22 h; series mostly up to 70.3 µM

SMILES	Potency
CC(=O)C1CCCCC1=O (stereo unspecified)	inactive
C=CC(C)(CCC=C(C)C)OC(=O)CC (stereo unspecified)	inactive
CCCCN1C=CN(C)C1	inactive
Cc1ccc(-c2ncc(Cl)cc2-c2ccc(S(C)(=O)=O)cc2)cn1	inactive
C=COCC1CCC(COC=C)CC1 (stereo unspecified)	inactive
O=S(=O)(O)c1cccc(S(=O)(=O)O)c1	inactive
O=C(CO)[C@@H](O)[C@H](O)[C@@H](O)CO	inactive
CCCCCCCC1CCCC1=O (stereo unspecified)	inactive
C=CCOCC(O)CO (stereo unspecified)	inactive
O=C(O)Cc1csc(-c2ccc(Cl)cc2)n1	inactive
CCC(C)(CCCC(C)C)OC(C)=O (stereo unspecified)	inactive
CC(=O)Oc1cccc(C)c1	inactive
[K+]	inactive
CC(C)=CCC/C(C)=C/C#N	inactive
CCOC(=O)COc1cc(-n2ncc(C(F)(F)F)c(C)c2=O)c(F)cc1Cl	inactive
C=CC(=O)OCCCl	inactive
C1CCC2(CCCCO2)OC1	inactive
O=C(O)CNC(=O)c1ccc(CO)o1	inactive
Cc1cccc(C)c1NC(=O)CC12CCCN1CCC2	inactive

SMILES	Potency
CCCC[N+](C)(CCCC)CCCC	inactive
CC(C)(N)C#N	inactive
CCCCN(CCC(=O)OCC)C(C)=O	inactive
CO[Si](C)(OC)c1ccccc1	inactive
CCCCCCCCCCCCCCCCCCO	inactive
CCC1C(=O)OCC1Cc1cncn1C (stereo unspecified)	inactive
O=S(=O)(O)c1cc(O)c(O)c(S(=O)(=O)O)c1	inactive
CCCCCC(=O)OCCc1ccccc1	inactive
O=C(O)c1cc(C(=O)O)cc(C(=O)O)c1	inactive
CCCCOCCOC(=O)COc1cc(Cl)c(Cl)cc1Cl	inactive
OCCCCCO	40.3 µM (active)
CN(C)CCN(C)CCN(C)C	inactive
CC(=O)c1cnccn1	inactive
CCCCOC(=O)CCC(C)=O	inactive
CC(C)c1ccc2ncccc2c1	inactive
CCOC(=O)COC(=O)c1ccccc1C(=O)OCC	inactive
CCCCCCCCCCOc1cc2c(=O)c(C(=O)OCC)c[nH]c2cc1OCC	inactive
CCN[C@H]1C[C@H](C)S(=O)(=O)c2sc(S(N)(=O)=O)cc21	inactive
CCNS(=O)(=O)c1ccc(C)cc1	inactive
